The source of these data is PubChem BioAssay (NCATS).

Structures are written as SMILES. Unmarked numbers belong to inactive results. Results filed as inconclusive are left out. The source made the active and inactive calls. Unless noted, the call rests on the fitted dose curve; in most records, active means well fitted curve in the direction sought with a large enough effect; inconclusive means small, poorly fitted or top-dose-only effect, or another doubt; inactive means no such curve, though single readings can be large; an effect the other way counts as inactive or inconclusive.

One assay has as its system C33A. The assay is described as follows: Primary qHTS to identify gynecologic anti-cancer compounds using libraries of approved drugs and bioactive compounds (AID 1345084). Further: on the % scale 0 is the no-effect control and ±100 the full control effect; nearly all actives have a fitted effect of over 55% in size. To be noted: Gynecologic cancer cell panel viability, ATPlite luminescence, 48 h; series mostly up to 57.5 µM. Put shortly: (§1)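 48 h compound exposure at 37 C, 5% CO2; five-point qHTS. ATPlite luminescence readout of cell ATP.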

Another assay concerns CASKI. Described as above. To be noted: Gynecologic cancer cell panel viability, ATPlite luminescence, 48 h; series mostly up to 57.5 µM. Put shortly: as §1
The subject of another assay is Es-2. The description is as above. To be noted: Gynecologic cancer cell panel viability, ATPlite luminescence, 48 h; series mostly up to 57.5 µM. Put shortly:
as §1

The subject of another assay is HeLa. The description is as above. To be noted: Gynecologic cancer cell panel viability, ATPlite luminescence, 48 h; series mostly up to 57.5 µM. Put shortly: as §1
The next assay has as its system Hek293T. Described as above. To be noted: Gynecologic cancer cell panel viability, ATPlite luminescence, 48 h, control line for the selectivity index; series mostly up to 57.5 µM. The gist of the method:
as §1

Another assay relates to JEG-3. The assay is described as above. To be noted: Gynecologic cancer cell panel viability, ATPlite luminescence, 48 h; series mostly up to 57.5 µM. Put shortly: as §1
In another assay the test system is OV90. The description is as above. To be noted: Gynecologic cancer cell panel viability, ATPlite luminescence, 48 h; series mostly up to 57.5 µM. The gist of the method: as §1
For another assay, the system named is PA-1. Described as above. To be noted: Gynecologic cancer cell panel viability, ATPlite luminescence, 48 h; series mostly up to 57.5 µM. Put shortly:
as §1

In the next assay the test system is SKOV3. The description is as above. To be noted: Gynecologic cancer cell panel viability, ATPlite luminescence, 48 h; series mostly up to 57.5 µM. Put shortly:
as §1

A further assay concerns Tov-21-G. Described as above. To be noted: Gynecologic cancer cell panel viability, ATPlite luminescence, 48 h; series mostly up to 57.5 µM. The gist of the method:
as §1

The test system of the next assay is Tov112D. The assay is described as above. To be noted: Gynecologic cancer cell panel viability, ATPlite luminescence, 48 h; series mostly up to 57.5 µM. The gist of the method: as §1
Assay [1] can be described thus: Drug repurposing screens with cells derived from glioblastoma tumor samples (AID 1345199). Further: nearly all actives have a fitted effect of over 40% in size. Further: potency means the concentration at half of the fitted maximal effect. On activity, negative = cell killing: on the % scale 0 is the no-effect control and ±100 the full control effect. To be noted: GBM patient neurospheres viability, ATP luminescence, 48 h. The gist of the method: (§2)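 Primary testing used CD133+ neurospheres from four GBM patients, seven concentrations, 48 h exposure and ATP-based viability; confirmation added three slower-growing patient lines.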

The test system of a further assay is astro. Described as above. To be noted: viability, ATP luminescence, 48 h; series mostly up to 45.9 µM. The gist of the method:
as §2

Assay [2] addresses Nuclear receptor subfamily 1 group I member 2 (Rattus norvegicus) (UniProt Q9R1A7). Briefly: qHTS assay for small molecule activators of the rat pregnane X receptor (rPXR) signaling pathway (AID 651751; call rule not given here; further: 0% is about no effect). To be noted: rPXR reporter cells, luciferase (One-Glo), 24 h.
The nature of assay [3]: qHTS assay for small molecule activators of the human pregnane X receptor (PXR) signaling pathway (AID 720659; call rule not given here; further: 0% is about no effect).
Another assay has as its system CAOV3. The assay is described as follows: Primary qHTS to identify gynecologic anti-cancer compounds using libraries of approved drugs and bioactive compounds (AID 1345084). Further: on the % scale 0 is the no-effect control and ±100 the full control effect; nearly all actives have a fitted effect of over 55% in size. To be noted: Gynecologic cancer cell panel viability, ATPlite luminescence, 48 h; series mostly up to 57.5 µM. The gist of the method: as §1
The mark [4] stands for this setting: at 45.9 µM (top of the series), tumour line B.
The mark [5] stands for this setting: at 45.9 µM (top of the series), tumour line D.

Sequence of Nuclear receptor subfamily 1 group I member 2 (Rattus norvegicus) (Q9R1A7 whole entry, looked up): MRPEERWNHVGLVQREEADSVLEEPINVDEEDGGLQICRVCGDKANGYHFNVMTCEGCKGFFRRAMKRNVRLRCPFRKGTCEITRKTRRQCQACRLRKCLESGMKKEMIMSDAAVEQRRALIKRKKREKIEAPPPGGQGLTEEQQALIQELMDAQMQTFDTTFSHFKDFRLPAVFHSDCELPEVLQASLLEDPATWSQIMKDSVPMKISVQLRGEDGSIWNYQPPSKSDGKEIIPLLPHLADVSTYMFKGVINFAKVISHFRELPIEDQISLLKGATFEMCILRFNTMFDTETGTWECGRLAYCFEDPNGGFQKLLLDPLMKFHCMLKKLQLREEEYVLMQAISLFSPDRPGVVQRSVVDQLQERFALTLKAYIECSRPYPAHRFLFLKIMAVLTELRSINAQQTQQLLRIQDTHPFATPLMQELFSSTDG

On to `CCNc1nc(Cl)nc(NCC)n1`, for which the Potency entry in the assay on C33A, in the assay with CASKI, with Es-2, in the assay with HeLa, in the assay with Hek293T and in the assay on JEG-3 was “inactive” in each case. Besides, the Potency entry in the assay on OV90, in the assay with PA-1, with SKOV3, with Tov-21-G, in the assay with Tov112D and in the assay on astro was “inactive” throughout. For the same compound, the activity, negative = cell killing in [1] (setting [4]) was -2.74%; in assay [1] (setting [5]), -21.4%; in assay [1] (at 46 µM (top of the series), tumour line A), -24.7%. In assay [2], the max response is -3.28%. Besides, the compound was classed as inactive in [3].

Consider `C[C@]12C=CC(=O)C=C1CC[C@@H]1[C@@H]2CC[C@@]2(C)[C@H]1CC[C@]2(C)O`, for which the Potency entry with C33A, in the assay on CASKI, in the assay with Es-2, in the assay with HeLa, in the assay on Hek293T and in the assay on JEG-3 was “inactive” each time. Also, the Potency result in the assay on OV90, in the assay with PA-1, with SKOV3, in the assay with Tov-21-G and in the assay on Tov112D was “inactive” throughout. Further, the activity, negative = cell killing was -4.86% in assay [1] (setting [4]) and -22.4% in [1] (setting [5]).

As for `C[N+]1(C)[C@@H]2CC[C@H]1CC(OC(=O)C(CO)c1ccccc1)C2` (stereo not given in full), the Potency result in the assay on C33A, in the assay on CASKI, in the assay with Es-2, in the assay with HeLa, in the assay with Hek293T and with JEG-3 was “inactive” in each case. Moreover, the Potency entry with OV90, in the assay on PA-1, in the assay with SKOV3, in the assay on Tov-21-G and with Tov112D was “inactive” each time. In addition, the activity, negative = cell killing was -14.5% in [1] (at 21.2 µM (top of the series), tumour line B); -3.94% in [1] (at 21.2 µM (top of the series), tumour line D); -14.4% in assay [1] (at 21.3 µM (top of the series), tumour line A); -1.41% in [1] (setting [4]); -16.2% in assay [1] (setting [5]); -12.5% in assay [1] (at 46.1 µM (top of the series), tumour line C).

For the compound `CC(Cc1ccc2c(c1)OCO2)NO` (stereo not given), the Potency entry in the assay with C33A, in the assay on CASKI, in the assay on Es-2, in the assay with HeLa, in the assay on Hek293T and in the assay on JEG-3 was “inactive” in each case. Further, the Potency entry in the assay with OV90, in the assay on PA-1, in the assay with SKOV3, in the assay with Tov-21-G, in the assay with Tov112D and in the assay with astro was “inactive” each time. In addition, the activity, negative = cell killing in assay [1] (at 108 µM (top of the series), tumour line B) is -8.99%; in [1] (at 108 µM (top of the series), tumour line D) it was -8.83%.

As for `CCN(Cc1ccc(Cl)nc1)/C(=C/[N+](=O)[O-])NC`, the Potency result in the assay with C33A, in the assay with CASKI, in the assay on Es-2, with HeLa, in the assay with Hek293T and with JEG-3 was “inactive” each time. In addition, the Potency entry in the assay with OV90, in the assay on PA-1, in the assay with Tov-21-G, in the assay on Tov112D and with astro was “inactive” each time. The activity, negative = cell killing is -9.68% in assay [1] (setting [4]) and -5.99% in assay [1] (setting [5]).

As for `O=c1[nH]c2cc(Cl)ccc2n1C1CCNCC1`, the Potency entry with C33A, with CAOV3, with Es-2, in the assay with HeLa, with Hek293T and in the assay with JEG-3 was “inactive” in each case. For the same compound, the Potency result with OV90, in the assay on PA-1, with SKOV3, in the assay with Tov-21-G and in the assay with Tov112D was “inactive” each time.

`Cc1nc2ccccc2c(=O)n1-c1ccccc1Cl`: the Potency result in the assay on C33A, with CAOV3, with Es-2, in the assay with HeLa, in the assay on Hek293T and with JEG-3 was “inactive” each time. Moreover, the Potency result in the assay with OV90, with PA-1, in the assay on SKOV3, in the assay on Tov-21-G, with Tov112D and with astro was “inactive” in each case. The activity, negative = cell killing in assay [1] (at 91.6 µM (top of the series), tumour line B) is -7.8%; in [1] (at 91.6 µM (top of the series), tumour line D), -27.3%. The Potency in [1] (tumour line A) is 39.8 µM (active).
